# Reference: PubChem BioAssay (NCATS)
# Inconclusive results are not listed. A call without a number means that no potency is given here. The source made the active and inactive calls. Unless noted, the call rests on the fitted dose curve; in most records, active means well fitted curve in the direction sought with a large enough effect; inconclusive means small, poorly fitted or top-dose-only effect, or another doubt; inactive means no such curve, though single readings can be large or run the other way.
# Tested on: not listed separately
# Test: NCATS anti-infectives library activity on the primary C. elegans qHTS viability assay (AID 1745855; calls by dose curve)
# Settings: C. elegans worm area imaging, day 7; at 41.8 µM (top of the series) unless noted
# Method in brief: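 Titration-based screen in worms: eggs hatched overnight in M9, L1 larvae fed TOP10 capsules in S medium with compound, incubated 21 °C for 7 days; fluorescent objects gated by size and intensity at days 0, 3 and 7.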
row,SMILES,outcome
1,CCN1C(=O)C=CC1=O,inactive [at 83.3 µM]
2,NC(=O)c1ccccc1,inactive
3,Oc1cc(O)c2c(c1)O[C@H](c1ccc(O)c(O)c1)[C@@H](O)C2,inactive

# Target: Metallo-beta-lactamase type 2 (Klebsiella pneumoniae) (UniProt C7C422)
# Test: qHTS to identify inhibitors of the New Delhi Metallo-beta-lactamase (NDM): assay validation screen against the NCATS LOPAC Collection (AID 1794843);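 further: nitrocefin turnover by NDM-1 measured as 485 nm absorbance at plateau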
# Settings: NDM-1 enzyme, nitrocefin hydrolysis, absorbance 485 nm; series mostly up to 38.4 µM
# Method in brief: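 NDM-1 at 2 nM final in 50 mM HEPES pH 7.0 with 1 uM ZnSO4 and 0.01% Tween20 was preincubated with library compounds in DMSO. Nitrocefin (50 uM stock) was then added, and absorbance at 485 nm was read at the kinetic plateau.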
# Sequence of Metallo-beta-lactamase type 2 (Klebsiella pneumoniae) (C7C422 whole entry, looked up): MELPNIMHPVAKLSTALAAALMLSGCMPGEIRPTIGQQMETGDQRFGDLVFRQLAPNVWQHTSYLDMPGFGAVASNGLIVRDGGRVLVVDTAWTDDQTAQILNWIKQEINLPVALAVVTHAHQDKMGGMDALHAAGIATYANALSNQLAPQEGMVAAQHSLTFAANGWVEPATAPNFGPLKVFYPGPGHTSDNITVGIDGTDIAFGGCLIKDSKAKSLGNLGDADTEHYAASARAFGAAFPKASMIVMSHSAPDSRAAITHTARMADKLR
row,SMILES,Potency
1,CC(=O)O[C@H]1CC2(C)[C@@H](C[C@@H](O)[C@H]3[C@@]4(C)CC[C@@H](O)[C@@H](C)[C@@H]4CC[C@@]32C)C1=C(CCC=C(C)C)C(=O)O (stereo partly drawn),inactive
2,O=C(O)/C=C/c1ccc(O)c(O)c1,inactive
3,C=C1C[C@@]23CC[C@H]4[C@@](C)(CCC[C@@]4(C)C(=O)OC4OC(CO)C(O)C(O)C4O)[C@@H]2CC[C@]1(OC1OC(CO)C(O)C(O)C1OC1OC(CO)C(O)C(O)C1O)C3 (stereo partly drawn),inactive
4,O=C(O)c1ccccc1Nc1cccc(OCc2ccc3ccccc3n2)c1,inactive
5,O=c1onc2n1-c1cc(Br)ccc1OC2,inactive
6,Cc1nc2c(OCc3ccccc3)cccn2c1CC#N,inactive
7,CN1CCC2(CCN3CCc4c(oc5ccccc45)C3C2)N(C)C1=O (stereo not drawn),inactive
8,O=C1Nc2ccc(I)cc2/C1=C/c1cc(Br)c(O)c(Br)c1,inactive
9,Nc1ncnc2c1nc(Sc1ccc(Cl)cc1)n2[C@H]1OC2COP(=O)(O)O[C@@H]2C1O (stereo partly drawn),inactive
10,C[N+](C)(C)CC=O,inactive
11,CCCCCCCCCC[Si](C)(C)CCC(=O)NC(Cc1ccc(C)cc1)c1ccccc1 (stereo not drawn),inactive
12,NC(=O)CNCCC(c1ccccc1)c1ccccc1,inactive
13,C[C@H](O)C(=O)C1=Nc2c(nc(N)[nH]c2=O)NC1,inactive
14,NC1CCN(O)C1=O (stereo not drawn),inactive
15,CN(C)C(=O)/N=N/C(=O)N(C)C,inactive
